# In the library only some 19% were active in any assay of this set; here they are far more common.
# HT1080 IDH1KD tx – qHTS for induction of synthetic lethality in tumor cells producing 2HG: qHTS for the HT-1080-IDH1KD cell line. HT-1080 IDH1 knockdown viability, ATP luminescence, 48 h. Potency, µM (series often up to 46.1 µM), for inactives: at the highest dose activity, negative = toxicity, usual class: cytotoxic. 360,000 tested, 2% active. AID 686971, 2013;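 note: potency is the fitted concentration of half-maximal effect; 0% = DMSO wells and -100% = cell-free medium wells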
#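 HT-1080-IDH1KD cells (IDH1 knocked down), 750/well in RPMI with 5% FBS, treated with compound 48 h at 37 degrees C. Viability by CellTiter-Glo luminescence, normalised to DMSO and no-cell wells; concentration-response curves classed.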
# TDP1 cell CPT – qHTS for Inhibitors of human tyrosyl-DNA phosphodiesterase 1 (TDP1): qHTS in cells in presence of CPT | AID 686979, 2013 | Potency, µM (series often up to 46.2 µM), for the others: at the top dose activity change, negative = growth inhibition, hits mostly inhibitors | 420,000 tested, 12% active | chicken DT40 Tdp1-/-;hTDP1 cells + 20 nM CPT, ATP luminescence, 48 h; note: potency is the fitted concentration of half-maximal effect; nearly all actives have a fitted effect of over 55% in size
#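 Chicken DT40 Tdp1-/- cells complemented with human TDP1, 400 cells/well, exposed to compounds plus 20 nM camptothecin for at least 48 h at 37 C; viability read as ATP content by CellTiter-Glo luminescence.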
# ELG1 DNA repair – qHTS screen for small molecules that inhibit ELG1-dependent DNA repair in human embryonic kidney (HEK293T) cells expressing luciferase-tagged ELG1 | HEK293T ELG1-luciferase reporter, luminescence, 16 h; DNA damage induced by 5-fluorouridine | Potency, µM (series often up to 46.1 µM), inactives show at the top dose activity change, negative = inhibition, actives largely listed as inhibitors | 330,000 tested, 2.3% active | AID 504467, 2011; note: potency is the fitted concentration of half-maximal effect; nearly all actives have a fitted effect of over 55% in size
#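 Reporter activity after DNA damage by 5-fluorouridine is monitored. Compound-treated cells incubate 16 hr at 37 °C, then ONE-Glo is added for 30 min before luminescence reading.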
# DT40 TDP1 no CPT – qHTS for Inhibitors of human tyrosyl-DNA phosphodiesterase 1 (TDP1): qHTS in cells in absence of CPT | 420,000 tested, 15% active | Potency, µM (highest dose often 46.2 µM), for the others: at the top dose activity change, negative = growth inhibition, most hits filed as inhibitors | DT40 Tdp1-/- hTDP1 cells, no CPT, ATP luminescence, 48 h; note: potency is the fitted concentration of half-maximal effect; nearly all actives have a fitted effect of over 55% in size
#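 Luminescent ATP content (CellTiter-Glo) served as the growth readout. Knockout chicken DT40 cells expressing human TDP1 were exposed to compounds without camptothecin for a minimum 48 hr at 37 °C.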
# IL-1B inflam inh – qHTS for Inhibitors of Inflammasome Signaling: IL-1-beta AlphaLISA Primary Screen; THP-1 LPS/ATP IL-1B secretion, AlphaLISA, 16 h; active compounds read low; AID 743279, 2014; 360,000 tested, 4.7% active; activity change, % at 57.5 µM; in the data active = activity change below about -50%; inconclusive = mostly about -30% to -49%
#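 Secreted IL-1B measured by AlphaLISA bead assay after 16 h compound exposure of THP-1 cells; compounds (final up to 57.5 uM) added 1 h before LPS (250 ng/mL) and ATP (1.25 mM) stimulation; lower signal means less secretion.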
# HT1080-NT tox – qHTS for induction of synthetic lethality in tumor cells producing 2HG: qHTS for the HT-1080-NT fibrosarcoma cell line; 360,000 tested, 1.6% active; HT-1080-NT fibrosarcoma viability, CellTiter-Glo ATP luminescence, 48 h; Potency, µM (titrated, usually from 46.1 µM), for the others: at the highest dose activity, negative = less viability, actives largely listed as cytotoxic; AID 686970, 2013;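 note: NT is the 2HG producing partner of a matched IDH1 knockdown line; potency is the fitted concentration of half-maximal effect; 0% = DMSO-treated cells and -100% = media-only wells without cells; nearly all actives have a fitted effect of over 55% in size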
#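 Viability by CellTiter-Glo luminescence after 48 h compound exposure at 37C of HT-1080-NT cells (750/well, RPMI, 5% FBS). % activity scaled between DMSO wells and medium-only wells, then curve-fitted and categorized by curve class.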
# An asterisk follows results filed as active; ? = inconclusive; . = not tested or not shown; [ ] = remark or other dose. Unless noted, calls come from the whole dose curve; as a rule, active = well fitted curve in the direction sought with a large enough effect; inconclusive = small, poorly fitted or top-dose-only effect, or another doubt; inactive = no such curve, though single readings can be large; an effect the other way counts as inactive or inconclusive. Unless noted, % is set by controls: 0 for no effect and ±100 for the full control effect.
SMILES,HT1080 IDH1KD tx,TDP1 cell CPT,ELG1 DNA repair,DT40 TDP1 no CPT,IL-1B inflam inh,HT1080-NT tox
CCN(CC)c1nc(C=Cc2ccc(N(C)C)cc2)c2nccnc2n1,14.2%,23.1µM*,.,20.6µM*,-24.1,4.4%
COC(c1ccccc1)c1c(-c2ccccc2)nn(C)c1Cl (stereo not drawn),-10.0%,1.46µM*,1.0%,?,25.0,-3.1%
CCCCCCSc1cccc(-c2nc3ccc(Cl)cn3c2NCCCC)c1,0.0%,16.4µM*,.,13µM*,2.8,5.5%
OCC[C@@H]1C[C@H](O)[C@@H](O)[C@@]2(OCc3ccc(CO)cc32)O1,4.0%,?,.,5.2%,-16.7,-1.3%
COc1ccc(NC(=O)COCc2cc(-c3ccc4c(c3)OCO4)on2)cc1,.,-25.8%,.,-29.8%,.,.
CCC(C)NCCOc1ccc(Br)cc1 (stereo not drawn),0.6%,-13.8%,-5.7%,-29.8%,12.1,-0.2%
COc1ccc(-c2cn3cccnc3n2)cc1NC(=O)c1cc(OC)c(OC)c(OC)c1,-12.7%,-29.1%,8.2µM*,?,-18.8,-13.6%
Cc1ccc(O)c(C(CC(=O)NCc2ccco2)c2ccccc2)c1 (stereo not drawn),-14.2%,?,4.6%,-26.5%,-28.3,1.9%
CC(=O)Nc1ccc(S(=O)(=O)N[C@@H](C)C(=O)OCC(=O)NC2CCCC2)cc1,-1.1%,2.7%,-2.2%,-0.6%,13.9,12.5%
Cc1ccccc1C(=O)N(Cc1nc(-c2ccc(Cl)cc2)no1)C(C)C,.,14.6µM*,.,20.6µM*,.,.
CCOC(=O)c1cc(-c2ccc3c(c2)OCCO3)nc2c1c(C)nn2CCC#N,-3.3%,?,6.51µM*,11.6µM*,0.0,-8.6%
O=C(NC(c1ccccc1)c1cnccn1)C1CCN(CCCOc2ccccc2)CC1 (stereo not drawn),15.1%,-1.4%,.,-26.4%,-10.1,0.0%
O=C(/C=C/c1ccc(Cl)cc1)c1cccnc1,?,5.8µM*,?,8.2µM*,?,-19.7%
O=C(CCc1ccccc1)NCCc1ccc(F)cc1,5.8%,-3.6%,20.1%,-16.4%,-5.4,0.9%
CCN(CC)c1ccc(NC(=O)C2CCCN(S(=O)(=O)c3cccnc3)C2)c(C)c1 (stereo not drawn),-7.3%,14.6µM*,?,10.3µM*,38.6,-4.8%
OC(COc1ccc(Cl)cc1Cl)CN1CCc2ccccc2C1 (stereo not drawn),?,?,5.5%,?,-21.5,?
O=C(C[C@@H]1C/C=C\C[C@H](Cc2ccc(F)cc2)C(=O)OC[C@@H](c2ccccc2)NC1=O)NCCO,7.9%,?,1.6%,?,11.5,9.8%
COc1ccc(-c2noc(CN(C(=O)c3ccccc3Cl)C(C)C)n2)cc1,.,25.9µM*,.,18.4µM*,.,.
COc1cc2c(c(OC)c1OC)-c1c(cc3c(c1OC)OCO3)C[C@H](C)[C@@](C)(O)C2,14.5%,-15.8%,1.5%,-19.2%,-17.5,15.6%
COc1cccc(CNC(=O)CSc2n[nH]c(-c3ccccc3Cl)n2)c1OC,.,-27.8%,.,-23.0%,.,.
CC(=O)Oc1cccc(N2C(=O)c3ccc(C(=O)Nc4c[nH]c(=O)[nH]c4=O)cc3C2=O)c1,17.4%,-2.0%,-0.5%,-0.8%,7.9,0.6%
Cn1c(CNC(=O)CSc2nc(-c3ccccc3F)nc3cc(=O)[nH]n23)nc2ccccc21,.,-8.2%,.,-8.4%,.,.
CC(Nc1ncnc2nc[nH]c12)c1ccccc1 (stereo not drawn),-4.2%,16.4µM*,-0.5%,13µM*,9.9,4.1%
Cc1nc2ccc(C(=O)NC(C)(C)C)cn2c1N(C)C(=O)CCc1ccccc1,10.7%,4.4%,.,-1.1%,-5.2,28.5%
O=c1c2c(n3nnnc3n1-c1ccccc1)-c1ccccc1CC21CCCC1,-7.7%,2.31µM*,14.0%,?,21.2,-2.1%
SMILES,HT1080 IDH1KD tx,TDP1 cell CPT,ELG1 DNA repair,DT40 TDP1 no CPT,IL-1B inflam inh,HT1080-NT tox
COc1ccccc1Cc1c(-c2ccc(OC)c(OC)c2)nc2ccc(C)cn12,?,?,.,23.1µM*,-24.2,?
Cc1ccc(CNC(=O)CCc2c(C)nn(-c3ccc(N4CCOCC4)nn3)c2C)cc1,10.7%,-18.5%,11.6%,?,-3.1,0.8%
COc1ccc(C(F)(F)F)cc1N/C=C/c1nnnn1-c1ccc2ccccc2c1,4.5%,4.3%,-5.0%,-11.6%,-13.4,6.2%
COc1ccc(N2CC(NC(=O)c3ccc(OC(C)C)cc3)CC2=O)cc1 (stereo not drawn),.,-8.7%,.,?,.,.
COc1ccc(OC)c(-c2csc(NC(=O)C3COc4ccccc4O3)n2)c1 (stereo not drawn),2.7%,?,?,16.4µM*,-12.2,1.1%
COc1ccc(OC)c(-c2csc(NC(=O)c3ccc4c(c3)OCO4)n2)c1,15.0%,?,-15.1%,14.6µM*,-3.4,26.1%
COc1ccc(-c2cc3nc(C4CCN(C(=O)OC(C)(C)C)CC4)c(C(=O)Nc4cc(Cl)cc(Cl)c4)cn3n2)cc1,.,-35.2%,.,?,.,.
COc1ccccc1C1CN(CCNC(=O)c2ccccc2Cl)Cc2ccccc2O1 (stereo not drawn),.,23.0%[9.04 µM],.,-6.5%,.,.
CCc1ccc(NC(=O)Cn2c(=O)ccc3cc(S(=O)(=O)N4CCCC4)ccc32)cc1,.,-14.0%,.,-1.8%,.,.
CCOCCCn1c(=N)c(C(=O)NCc2cccnc2)cc2c(=O)n3cc(C)ccc3nc21,.,2.3%,.,-15.1%,.,.
N#C/C(=C\c1cn(-c2ccccc2)nc1-c1cccnc1)c1nnc2n1CCCCC2,-18.2%,?,20.6µM*,?,-61.1*,-27.7%
CC(=O)c1ccc(N2C(=O)N(Cc3cc(C)ccc3C)c3ccccc3S2(=O)=O)cc1,.,23.1µM*,.,18.4µM*,.,.
CCCNC(=O)C(Cc1ccc(I)cc1)NC(=O)c1ccc2ccccc2n1 (stereo not drawn),-4.0%,?,?,20.6µM*,-0.5,-4.6%
Cc1ccc(NC(=S)NCC2CCN(C(C)c3ccccc3)C2)cc1 (stereo not drawn),-3.0%,20.6µM*,6.0%,16.4µM*,?,-28.0%
